Test results reported in PubChem BioAssay (NCATS).
Results filed as inconclusive are left out. Calls of active or inactive are those of the source. Unless noted, the call rests on the fitted dose curve; in most records, active means well fitted curve in the direction sought with a large enough effect; inconclusive means small, poorly fitted or top-dose-only effect, or another doubt; inactive means no such curve, though single readings can be large; an effect the other way counts as inactive or inconclusive.

Legend:
[1] = target: Cytochrome P450 3A4 (Homo sapiens) (UniProt P08684); test: qHTS Assay for Inhibitors and Substrates of Cytochrome P450 3A4 (AID 884); further: nearly all actives have a fitted effect of over 50% in size
Method in brief: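 20 nM human CYP3A4 with 25 uM Luciferin-PPXE (at KM) in 200 mM KPO4, preincubated 10 min with compound; NADPH regeneration started a 60 min RT reaction. Luciferin detected by luminescence, normalized to 57 uM ketoconazole as full inhibition.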

[2] = test system: Zika virus NS2B-NS3 protease; test: Primary screen GU AMC qHTS for Zika virus inhibitors (AID 1347154); further: nearly all actives have a fitted effect of over 70% in size
Method in brief: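 Unlinked Zika NS2B hydrophilic domain/NS3 protease domain noncovalent complex (25 nM final) in 10 mM Tris-HCl pH 8.0, 0.01% Tween 20, with AMC peptide substrate. Fluorescence (ex 340, em 450 nm) change over 15 min, room temperature; percent inhibition fitted to 4-parameter Hill equation.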

[3] = Primary qHTS for small molecule stabilizers of the endoplasmic reticulum resident proteome: Secreted ER Calcium Modulated Protein (SERCaMP) assay (AID 1508630)
Method in brief: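 GLuc-SERCaMP-expressing SH-SY5Y cells, pretreated 16 h with compound, are challenged with thapsigargin to empty ER calcium stores; after 4 h, coelenterazine is added directly to the medium and luminescence is imaged.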

[4] = target: 3',5'-cyclic-AMP phosphodiesterase 4B (Homo sapiens) (UniProt Q07343); test: qHTS Assay for Inhibitors of PDE-IV (AID 607; active means well fitted activation curve with a large enough effect in the main read-out, with a control signal flat, not every such curve was filed as active)
Method in brief: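 Live HEK293 cells with a modified cyclic nucleotide-gated (CNG) channel report intracellular cAMP via membrane-potential dye fluorescence (ex 535/em 590 nm). Endogenous PDE-IV was targeted. Compounds were tested at up to 22.9 uM final; RO 20-1724 100 uM served as control.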

[5] = target: Guanine nucleotide-binding protein G(i) subunit alpha-1 (Homo sapiens) (UniProt P63096); test: qHTS Assay for Inhibitors of RGS12 GoLoco Motif Activity (Green Fluorophore) (AID 879)
Method in brief: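 Fluorescence polarization assay: 50 nM Gαi1 with 10 nM FITC-labeled RGS12 GoLoco peptide in 10 mM Tris pH 7.5, 150 mM NaCl, 0.1 mM GDP, 0.05% NP40, 10 min at room temperature with compound.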

[6] = target: Cytochrome P450 2D6 (Homo sapiens) (UniProt P10635); test: qHTS Assay for Inhibitors and Substrates of Cytochrome P450 2D6 (AID 891)
Method in brief: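 Human CYP2D6 (5 nM) with 30 uM Luciferin-ME EGE (at Km) in 100 mM KPO4, compound preincubated 10 min, then NADPH regeneration system for 60 min at room temperature. Luciferin read by luminescence; normalized to 1.43 uM quinidine.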

[7] = target: Cytochrome P450 2C19 (Homo sapiens) (UniProt P33261); test: qHTS Assay for Inhibitors and Substrates of Cytochrome P450 2C19 (AID 899)
Method in brief: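 Human CYP2C19 (5nM) with Luciferin-H EGE at 10uM (its KM) in 50mM KPO4 was preincubated with compound for 10 min at 37C. NADPH regeneration started a 60 min 37C reaction. Luciferin was read by luminescence, normalized to 57uM ketoconazole.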

[8] = qHTS Assay for Identification of Small Molecule Antagonists for Thrombopoietin (TPO) Signaling Pathway (AID 918); conditions: TPO-dependent cell signaling reporter, antagonist mode
Method in brief: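 Murine Ba/F3 cells stably expressing human TPO receptor and a Glycoprotein IIb promoter–luciferase reporter were IL-3-starved overnight, treated with compounds plus TPO (26 pM final, its EC50) for 24 hrs at 37 C, then read by luminescence.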

[9] = target: Pyruvate kinase (Leishmania mexicana) (UniProt Q27686); test: qHTS Validation Assay for Inhibitors of Leishmania Mexicana Pyruvate Kinase (AID 945)
Method in brief: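 Substrate mix (0.5 mM PEP, 0.1 mM ADP, 7 mM MgCl2, 50 mM KCl, pH 7.2 imidazole) received compound by pin tool, then 0.2 nM LmPYK E451W. After 1 h at room temperature, PKLight was added and luminescence measured.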

[10] = target: Pyruvate kinase PKM (Homo sapiens) (UniProt P14618); test: qHTS Assay for Activators of Human Muscle Pyruvate Kinase (AID 954; active means well fitted curve in the direction sought with a large enough effect, not every such curve was filed as active)
Method in brief: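 Enzyme was run at intermediate activity so both inhibitors and activators could be detected. ATP formed from ADP and PEP by 0.1 nM human PKM2 during a 1 h room-temperature incubation was quantified by coupled luciferase luminescence.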

[11] = target: Alpha-galactosidase A (Homo sapiens) (UniProt P06280); test: Counterscreen for Glucocerebrosidase Inhibitors: qHTS Assay for Human alpha-Galactosidase at pH 4.5 (AID 992)
Method in brief: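 Read-out is 4-methylumbelliferone fluorescence (365 nm excitation, 440 nm emission) after a pH 10 NaOH/glycine stop. Reactions held 2 nM enzyme and 80 uM substrate at pH 4.5 for 20 min at room temperature.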

[12] = target: alpha-glucosidase (Oryza sativa, rice) (UniProt Q653V4); test: Counterscreen for Glucocerebrosidase Inhibitors: qHTS Assay for Rice alpha-Glucosidase at pH 5.0 (AID 997)
Method in brief: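 Rice alpha-glucosidase (4 nM final) with 400 uM 4-methylumbelliferyl-alpha-D-glucopyranoside in citrate buffer pH 5.0, 20 min at room temperature, stopped at pH 10; fluorescence 365/440 nm, compounds 0.7 nM–77 uM, AC50 from Hill fits.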

[13] = target: DNA dC->dU-editing enzyme APOBEC-3G (Homo sapiens) (UniProt Q9HC16); test: qHTS for inhibitors of Vif-A3G interactions: Validation (AID 588379)
Method in brief: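 HeLa cells stably expressing Vif and A3G-eYFP, 700 cells/well, incubated overnight at 37 deg C, then exposed to compound overnight at 37 deg C. Inhibition of Vif-mediated degradation read as increased yellow fluorescence (Ex 488/Em 500-530) by laser-scanning cytometry.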

[14] = Cytotoxicity counterscreen for NFkB agonists and antagonists (AID 624476)
[15] = qHTS Assay for Identification of Small Molecule Agonists for NFkB Signaling Pathway. (AID 624478)
Method in brief: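 NFkB-bla ME-180 cells (beta-lactamase reporter under NFkB response element) were plated overnight, treated with compound plus TNF alpha at 10 pM final (its EC50) for 5 hrs at 37 C, then loaded with LiveBLAzer substrate for 2 hrs.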

[16] = qHTS Assay for Identification of Small Molecule Antagonists for NFkB Signaling Pathway. (AID 624479; calls by dose curve)
[17] = Cell Proliferation Assay against the TMD8 Cell Line (AID 651645); conditions: TMD8 DLBCL cell line proliferation/viability; at 46.1 µM (top of the series)
Method in brief: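 500 TMD8 cells/well, RPMI + Glutamax, no phenol red, 5% FBS; cpd added immediately; 48 h, 37C, 5% CO2; CellTiter-Glo, luminescence. Controls: DMSO = 100%, bortezomib 9.2 uM final = 0%.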

[18] = Cell Proliferation Assay against the HBL1 Cell Line (AID 651646); conditions: HBL1 DLBCL cells; at 46.1 µM (top of the series)
Method in brief: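 500 log-phase HBL1 cells per well in phenol red-free RPMI with 5% FBS were treated with compounds for 48 h at 37 °C, 5% CO2. Viability was read by CellTiter-Glo luminescence, normalized to DMSO (100%) and 9.2 uM bortezomib final (0%).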

[19] = Cell Proliferation Assay against the TMD8 Cell Line (Caspase readout at 16 hrs) (AID 651712); conditions: TMD8 lymphoma cells, caspase activation luminescence
Method in brief: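 TMD8 cells (500/well) in phenol-red-free RPMI with glutamine, 5% FBS, were exposed to compounds for 16 h at 37 °C. Caspase 3/7 activation was read by Caspase-Glo luminescence; percent activity normalised to DMSO (0%) and 9.2 uM bortezomib final (100%).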

[20] = Cell Proliferation Assay against the TMD8 Cell Line (Caspase readout at 8 hrs) (AID 651713); conditions: TMD8 lymphoma cells, caspase activation luminescence
Method in brief: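 TMD8 cells (500/well) in phenol red-free RPMI with 5% FBS were treated with compounds for 8 h at 37C, 5% CO2. Caspase-Glo 3/7 luminescence was read after 15 min at room temperature and normalised to DMSO (0%) and 9.2 uM bortezomib (100%).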

[21] = target: Tyrosine-protein kinase Yes (Homo sapiens) (UniProt P07947); test: qHTS for small molecule inhibitors of Yes1 kinase: Primary Screen (AID 686947)
Method in brief: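 ADP-Glo luminescence readout; final 4 nM Yes1, 0.1 mM ATP, 0.3 mg/mL poly(E4Y), Tris pH 7.5, MgCl2, DTT, Brij-35. 20 min compound preincubation, 60 min reaction at RT. Normalized to DMSO wells with and without enzyme.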

[22] = qHTS for small molecule inhibitors of Yes1 kinase: Counter Assay (AID 686950)
Method in brief: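 Enzyme-free ADP-Glo interference check: compounds were preincubated 20 min in buffer, then an ATP/ADP mix (0.08 mM ATP, 0.02 mM ADP final) was added for 60 min at room temperature before two-step ADP-Glo luminescence detection.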

[23] = qHTS profiling for inhibitors of Plasmodium falciparum (3D7) proliferation (AID 743322); conditions: P. falciparum 3D7 proliferation; at 28.7 µM (top of the series)
Method in brief: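 Erythrocytes infected with P. falciparum (0.3% parasitemia, 2.5% hematocrit) incubated with compounds 72 h at 37 C, 5% CO2. Lysis with saponin/Triton buffer containing SYBR Green I, overnight at room temperature in the dark; DNA fluorescence (485/535 nm) normalised to 0.29 uM artemisinin and DMSO.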

[24] = qHTS profiling for inhibitors of Plasmodium falciparum (DD2) proliferation (AID 743323; call rule not given here); conditions: lower = more inhibition; at 28.7 µM (top of the series)
Method in brief: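 Parasite proliferation measured via DNA-dye fluorescence, as uninfected erythrocytes lack DNA. Cultures at 0.3% parasitemia and 2.5% hematocrit incubated 72 h with compound; signal scaled between vehicle and 0.29 uM artemisinin wells.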

[25] = target: Mitogen-activated protein kinase 10 (Mus musculus) (UniProt Q61831); test: JNK3 AlphaScreen Assay (AID 530; active means well fitted curve in either direction with a large enough effect, not every such curve was filed as active;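 further: kinase came from lysate of stimulated human HepG2 cells; signal reports phosphorylation of biotinylated GST-cJun 1-79 at Ser73 with 10 µM ATP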)
Method in brief: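 JNK3 came from HepG2 lysates pre-activated with IL-1beta and TNF-alpha and phosphorylated biotinylated GST-cJun (1-79) at 10 uM ATP, pH 7.6, room temperature. Compounds were titrated. AlphaScreen signal used anti-phospho-cJun (Ser73) antibody.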

[26] = target: Rap guanine nucleotide exchange factor 4 (Homo sapiens) (UniProt Q8WZA2); test: Confirmatory qHTS for antagonist of cAMP-regulated guanine nucleotide exchange factor 4 (EPAC2) (AID 1645885); further: potency means the concentration at half of the fitted maximal effect; nearly all actives have a fitted effect of over 25% in size
Chain of Rap guanine nucleotide exchange factor 4 (Homo sapiens) (Q8WZA2 whole entry, looked up): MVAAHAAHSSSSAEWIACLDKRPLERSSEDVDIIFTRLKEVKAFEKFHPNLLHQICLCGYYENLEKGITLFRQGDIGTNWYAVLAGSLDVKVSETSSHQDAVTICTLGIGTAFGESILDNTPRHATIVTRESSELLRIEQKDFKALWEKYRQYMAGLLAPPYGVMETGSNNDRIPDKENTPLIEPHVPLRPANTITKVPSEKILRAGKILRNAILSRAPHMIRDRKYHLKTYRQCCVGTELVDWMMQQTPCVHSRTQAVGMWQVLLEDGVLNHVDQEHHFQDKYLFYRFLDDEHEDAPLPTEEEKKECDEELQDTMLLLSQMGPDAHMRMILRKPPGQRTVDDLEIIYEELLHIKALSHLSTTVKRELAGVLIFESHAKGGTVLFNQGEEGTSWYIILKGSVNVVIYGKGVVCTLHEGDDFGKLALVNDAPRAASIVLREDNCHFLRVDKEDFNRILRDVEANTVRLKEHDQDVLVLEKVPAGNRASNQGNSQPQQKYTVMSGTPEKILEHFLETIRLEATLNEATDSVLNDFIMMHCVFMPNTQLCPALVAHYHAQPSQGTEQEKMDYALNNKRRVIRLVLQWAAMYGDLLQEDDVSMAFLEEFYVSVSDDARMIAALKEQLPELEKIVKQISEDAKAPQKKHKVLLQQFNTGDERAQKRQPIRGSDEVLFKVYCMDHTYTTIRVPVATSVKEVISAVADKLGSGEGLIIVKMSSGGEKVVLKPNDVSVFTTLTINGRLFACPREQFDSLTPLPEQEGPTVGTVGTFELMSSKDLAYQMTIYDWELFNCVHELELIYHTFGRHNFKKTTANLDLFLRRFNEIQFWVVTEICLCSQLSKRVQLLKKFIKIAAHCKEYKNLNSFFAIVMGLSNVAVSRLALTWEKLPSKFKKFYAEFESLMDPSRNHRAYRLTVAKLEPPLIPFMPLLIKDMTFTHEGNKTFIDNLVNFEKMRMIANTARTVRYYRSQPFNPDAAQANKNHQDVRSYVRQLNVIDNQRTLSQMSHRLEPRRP

Chain of Cytochrome P450 3A4 (Homo sapiens) (P08684 whole entry, looked up): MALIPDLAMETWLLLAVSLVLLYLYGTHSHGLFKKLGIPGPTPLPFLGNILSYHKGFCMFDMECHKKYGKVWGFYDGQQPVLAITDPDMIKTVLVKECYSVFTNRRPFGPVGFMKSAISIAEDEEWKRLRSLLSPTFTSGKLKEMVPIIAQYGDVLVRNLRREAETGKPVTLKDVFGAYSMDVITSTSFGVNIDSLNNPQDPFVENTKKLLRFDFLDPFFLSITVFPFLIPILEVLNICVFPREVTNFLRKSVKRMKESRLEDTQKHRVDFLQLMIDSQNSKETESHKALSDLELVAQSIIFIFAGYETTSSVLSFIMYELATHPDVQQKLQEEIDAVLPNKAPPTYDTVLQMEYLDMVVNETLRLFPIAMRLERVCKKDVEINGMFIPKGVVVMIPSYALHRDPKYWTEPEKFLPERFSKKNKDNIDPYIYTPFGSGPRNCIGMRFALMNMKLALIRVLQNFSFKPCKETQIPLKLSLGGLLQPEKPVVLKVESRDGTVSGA

CCN(CC)CCCCC1CCN(CC(=O)N2c3ccccc3C(=O)Nc3cccnc32)CC1
inactive: Potency [1] | Potency [2] | Potency [3]

C/C=C\C[C@@H](C)[C@@H](O)[C@H]1C(=O)N[C@@H](CC)C(=O)N(C)CC(=O)N(C)[C@@H](CC(C)C)C(=O)N[C@@H](C(C)C)C(=O)N(C)[C@@H](CC(C)C)C(=O)N[C@@H](C)C(=O)N[C@H](C)C(=O)N(C)[C@@H](CC(C)C)C(=O)N(C)[C@@H](CC(C)C)C(=O)N(C)[C@@H](C(C)C)C(=O)N1C
inactive: Potency [25] | Potency [2]
active: Potency [26] 24.8 µM
